Each structure is given as a SMILES string. Inconclusive results are not listed. Entries that show only a call come without a potency. Activity calls are given as the source filed them. Calls come from the whole dose curve; as a rule, active = well fitted activation curve with a large enough effect; inconclusive = small, poorly fitted or top-dose-only effect; inactive = flat fitted curve, though single readings scatter.

The source of these data is PubChem BioAssay AID720517 (National Center for Advancing Translational Sciences (NCATS), 2013).

This assay in a line: qHTS for Inhibitors of Cell Surface uPA Generation: FP59 Counterscreen for Cherry-picked Compounds. The note with it: FP59 anthrax toxin cytotoxicity counterscreen, cells; series mostly up to 115 µM. Background: Quantitative high-throughput screening tests each substance at several concentrations.
Consider `COc1ccc(Nc2nc(-c3ccccc3)c(C(=O)Nc3cccnc3)s2)cc1`, for which the Potency entry was “inactive”.

As for `COc1ccc(N2CCN(C(=O)COc3ccc4c(C)c(C)c(=O)oc4c3C)CC2)cc1`, the Potency result is “inactive”.

Turning to `Cc1cc(NC(=O)COc2cccc([N+](=O)[O-])c2)no1`, the Potency entry is “inactive”.

For `Cc1ccc(C23CC4CC(CC(C(=O)NN)(C4)C2)C3)cc1`, the Potency result is “inactive”.

As to `CS/C(=C\[N+](=O)[O-])Nc1ccccc1`, the Potency result was “inactive”.

Turning to `O=C(CN1CCCC1)Nc1cccc(Cl)c1Cl`, the Potency result was “inactive”.

With `Cc1nn2c(=O)cc(CSc3nc4ccccc4[nH]3)nc2s1`, the Potency result is “inactive”.

For the compound `O=C(N/N=C/c1cccs1)c1ccco1`, the Potency entry is “inactive”.

For `O=C(c1ccccn1)C1CCCN(Cc2cn[nH]c2-c2cc3ccccc3o2)C1` (centres undefined), the Potency entry is “inactive”.

Turning to `CCOc1cc(C)c(S(=O)(=O)N2CCCCC2)cc1C`, the Potency result was “inactive”.

As to `C#CCN1C=C(C(=O)OCC)C(C)NS1(=O)=O` (centres undefined), the Potency entry is “inactive”.

Regarding `CCN(CC(=O)Nc1c(F)cccc1F)C(=O)c1ccc(-c2ccc(C(C)=O)cc2)o1`, the Potency result was “inactive”.

Turning to `Clc1ccc(C2=NN=C3COc4ccccc4N3C2)cc1`, the Potency result was “inactive”.

`Clc1ccccc1N1CCN(c2ncnc3nc[nH]c23)CC1`: the Potency entry was “inactive”.

As to `Cc1cccc(NC(=O)C2CCCN(S(=O)(=O)c3ccc4[nH]c(=O)ccc4c3)C2)c1` (centres undefined), the Potency result was “inactive”.

In the case of `COC(=O)c1cc(CNC(=O)c2ccc(N3CCCC3)c([N+](=O)[O-])c2)ccc1OC`, the Potency entry is “inactive”.

For `CCCOc1ccc(S(=O)(=O)NNC(=O)c2cc3ccccc3o2)cc1`, the Potency result was “inactive”.

As for `COc1ccc(NS(=O)(=O)c2cc3c(cc2C)NC(=O)CO3)c(OC)c1`, the Potency result was “inactive”.

As to `CCOc1ncccc1C(=O)NCc1ccccc1Cl`, the Potency result was “inactive”.
